Data: PubChem BioAssay (NCI)
Several values for one entry are separate records, joined by “and”; a condition that tells them apart may be missing. Identical values can stand only once. This is part of a sample that, as a whole, favours compounds with a hit. Of some 83,000 tested, about 20% had one in any assay.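 Values shown are percent growth following 48 h exposure of cells in 96-well plates to a single concentration of compound; below 10 was considered active.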 Unmarked numbers belong to inactive results. Activity calls are given as the source filed them.

test system: NCI/ADR-RES ovarian; experiment: NCI-60 one-dose screen, 48 h (100 = growth as untreated, 0 = no growth, -100 = all killed); details: 10 µM unless noted

SMILES	growth
CS(=O)(=O)c1nsc(N)n1	104%
CCCC(=O)OCC(COC(=O)CCC)OC(=O)CCC	100%
Cc1ccc(C(=O)c2ccc(C)cc2)cc1	93%
Cc1cc2nc3ccc(=[N+](C)C)cc-3sc2cc1N	1.81% (active) and 2.67% (active)
O=C1c2ccccc2C(c2ccccc2)C1c1ccccc1 (stereo unspecified)	94.8%
COC(=O)CCOc1ccccc1	108%
CC(C)(C(=O)c1cccnc1)c1cccnc1	106% and 67.8%
N#CC1c2ccccc2C=CN1C(=O)c1ccccc1 (stereo unspecified)	108% and 107%
OCCS	102%
Cc1ccc2cccc([N+](=O)[O-])c2n1	113% and 102%
CCN(C)c1ccccc1	97.3%
CCCC(=O)Oc1ccc(CC)cc1	105%
O=[N+]([O-])c1ccc(NC2CCCCC2)nc1	105% and 103%
O=C1C(=O)c2ccccc2C(O)=C1CC=C(Cl)Cl	57.6% and 55.7%
CC1=CC(=O)c2cccc(NC3=NCCO3)c21	97.5%
COc1ccc2nccc(Cl)c2c1	104%
CCc1ccc(OC(=O)CCl)cc1	103%
CC(=O)Oc1cc(C(C)C)c(OCCN(C)C)cc1C	99.5% and 111%

SMILES	growth
O=C(O)c1cccc(Br)c1	98.1% and 106%
CC1(C)CC(=O)NC1=O	103%
OCCSc1ccc(Cl)cc1	108% and 102%
COc1ccc(S(=O)(=O)c2ccc(F)cc2)cc1	95.3%
COc1ccccc1OCC(O)CO (stereo unspecified)	100% and 107%
Cc1ccc(NC(=S)N/C=C(\c2ccccc2)S(=O)Cc2ccccc2)c(C)c1 (stereo unspecified)	105%
O=[N+]([O-])c1ccc(NC(c2ccccc2)c2ccc3cccnc3c2O)cc1 (stereo unspecified)	11.7%
CN1C2C=CC(=O)C1C1C(=O)N(c3ccccc3)C(=O)C12 (stereo unspecified)	92.6%
Cc1cc(-c2ccc(N=Nc3c(C)nn(-c4ccc(S(=O)(=O)O)cc4)c3O)c(C)c2)ccc1N=Nc1ccc(O)c(C(=O)O)c1	104%
CCOCCC(=O)O	107%
O=c1[nH]nnc2cc(Cl)ccc12	106% and 97.5%
NC(=O)Cc1nc(O)cc(=O)[nH]1	115%
CC1OS(=O)OC1C (stereo unspecified)	107% and 99.7%
NNC(=O)Nc1ccccc1	105%
COC(=O)c1ccccc1Cl	109%
CCCCC/C(C)=N\NC(N)=S	48.8%
COCCNC(C)=O	120%
Nc1nc(-c2ccccn2)cc(-c2cc(-c3ccccn3)nc(N)n2)n1	107%
